This is part of a sample that, as a whole, favours compounds with a hit. Of some 79,000 tested, about 15% had one in any assay. Values without a mark were called inactive. Active and inactive are the calls of the source. Rule as the data show it: active = growth inhibition above about 70%; inactive = the rest.
How the values were obtained:
[1] = NCI Yeast Anticancer Drug Screen. Data for the mlh1 strain (AID 171);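 also: 0% = growth of vehicle-treated control cultures of the same strain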; conditions: S. cerevisiae mlh1 strain growth inhibition, stronger effect = higher value
Method in brief: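 Vehicle-normalised growth inhibition of a repair- or checkpoint-altered yeast strain following compound treatment.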

[2] = NCI Yeast Anticancer Drug Screen. Data for the sgs1 strain (AID 173);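 also: 0% = growth of vehicle-only control cultures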; conditions: S. cerevisiae sgs1 mutant, stronger effect = higher value
Method in brief: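 Screen format: yeast with repair or checkpoint alterations, compound exposure, growth read relative to vehicle.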

[3] = NCI Yeast Anticancer Drug Screen. Data for the mlh1 rad18 strain (AID 175); conditions: S. cerevisiae mlh1 rad18 strain growth inhibition, stronger effect = higher value
Method in brief: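 Vehicle-treated cultures served as the reference for growth inhibition in a yeast strain carrying DNA damage repair alterations exposed to each compound.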

[4] = NCI Yeast Anticancer Drug Screen. Data for the rad52 strain (AID 147);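 also: 0% = growth of vehicle-treated control cultures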; conditions: S. cerevisiae rad52 mutant growth inhibition, stronger effect = higher value
Method in brief: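 Vehicle-treated cultures served as the reference for growth inhibition of compound-exposed yeast bearing a DNA repair mutation.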

[5] = NCI Yeast Anticancer Drug Screen. Data for the wt1 strain (AID 149);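 also: 0% = growth of vehicle-treated wt1 cultures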; conditions: S. cerevisiae wt1 strain (SPY 50644) growth inhibition, stronger effect = higher value
Method in brief: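 wt1 yeast, compound-treated; % growth inhibition vs vehicle control.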

[6] = NCI Yeast Anticancer Drug Screen. Data for the rad50EPP+ strain (AID 151);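 also: 0% = growth of vehicle-treated control cultures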; conditions: S. cerevisiae rad50 mutant strain, stronger effect = higher value
Method in brief: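 In this screen, rad50EPP+ yeast were exposed to compounds. Growth inhibition was scored against vehicle-treated controls.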

[7] = NCI Yeast Anticancer Drug Screen. Data for the rad50 strain (AID 155);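 also: 0% = growth of vehicle-only cultures of the same strain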; conditions: S. cerevisiae rad50 strain growth inhibition, stronger effect = higher value
Method in brief: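 Genetically altered yeast (DNA repair pathway); compound treatment; growth inhibition vs vehicle ctrl.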

[8] = NCI Yeast Anticancer Drug Screen. Data for the mec2-1 strain (AID 157); conditions: S. cerevisiae mec2-1 strain, stronger effect = higher value
Method in brief: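 Vehicle-treated cultures served as reference for growth inhibition of compound-exposed mec2-1 yeast.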

[9] = NCI Yeast Anticancer Drug Screen. Data for the rad14 strain (AID 159);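 also: 0% = growth of vehicle-treated control cultures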; conditions: S. cerevisiae rad14 strain growth inhibition, stronger effect = higher value
Method in brief: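 Test compounds were applied to a repair-deficient yeast strain. Its growth was then compared with that of cultures given vehicle alone, and inhibition was expressed relative to those controls.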

[10] = NCI Yeast Anticancer Drug Screen. Data for the sgs1 mgt1 strain (AID 161);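 also: 0% = growth of cultures given vehicle only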; conditions: S. cerevisiae sgs1 mgt1 strain, stronger effect = higher value
Method in brief: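 Read-out: growth inhibition vs vehicle controls. Cells: mutant yeast strain deficient in DNA damage repair.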

[11] = NCI Yeast Anticancer Drug Screen. Data for the CLN2oe strain (AID 163);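 also: 0% = growth of vehicle-only control cultures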; conditions: S. cerevisiae CLN2oe strain, stronger effect = higher value
Method in brief: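 Inhibition relative to vehicle-treated yeast is reported. Cells: strain with genetic alteration in cell-cycle control, grown with compound.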

[12] = NCI Yeast Anticancer Drug Screen. Data for the cln2 rad14 strain (AID 165);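 also: 0% = growth equal to vehicle treated cultures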; conditions: S. cerevisiae cln2 rad14 strain, stronger effect = higher value
Method in brief: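 Each compound was tested on cln2 rad14 yeast. Inhibition of growth was calculated against vehicle-exposed controls.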

[13] = NCI Yeast Anticancer Drug Screen. Data for the bub3 strain (AID 167); conditions: S. cerevisiae bub3 mutant strain, stronger effect = higher value
Method in brief: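 Yeast carrying a defined mutation is treated with each compound, and growth is compared with that of vehicle-exposed cells to give inhibition.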

[14] = NCI Yeast Anticancer Drug Screen. Data for the wt2 strain (AID 169);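 also: 0% = growth of vehicle-treated yeast cultures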; conditions: S. cerevisiae wt2 strain growth inhibition, stronger effect = higher value
Method in brief: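 Inhibition of yeast growth was determined after compound treatment, normalised to controls receiving only vehicle.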

[15] = NCI Yeast Anticancer Drug Screen. Data for the rad18 strain (AID 177); conditions: S. cerevisiae rad18 mutant growth inhibition, stronger effect = higher value
Method in brief: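 Test articles were incubated with altered yeast defective in DNA damage repair. Results are given as inhibition of growth versus vehicle.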

[16] = at 5.0 µM (retest, dose inferred, filed as 0.5)
[17] = at 50.0 µM (retest, dose inferred, filed as 5.0)

**Q.** For CC(=O)OCC1OC(O[C@H]2C=C[C@@H](C(=O)OCc3ccccc3)n3c(=O)n(-c4ccccc4)c(=O)n32)C(OC(C)=O)C(OC(C)=O)C1OC(C)=O (stereo partly specified), which growth inhibition ([1]; at 1.2 µM) is on record?
**A.** -17%

**Q.** What about the growth inhibition ([1]; at 3.7 µM) of the same compound?
**A.** -2%

**Q.** What about the growth inhibition ([1]; at 11.0 µM) of the same compound?
**A.** -23%

**Q.** And the growth inhibition ([1]; at 33.0 µM)?
**A.** 39%

**Q.** What about the growth inhibition ([1]; at 100.0 µM) of the same compound?
**A.** 70% (active)

**Q.** What about the growth inhibition ([2]; at 1.2 µM) of the same compound?
**A.** -9%

**Q.** And the growth inhibition ([2]; at 3.7 µM)?
**A.** -15%

**Q.** What about the growth inhibition ([2]; at 11.0 µM) of the same compound?
**A.** -8%

**Q.** What about the growth inhibition ([2]; at 33.0 µM) of the same compound?
**A.** 50%

**Q.** And the growth inhibition ([2]; at 100.0 µM)?
**A.** 77% (active)

**Q.** What about the growth inhibition [3, 16] of the same compound?
**A.** 70% (active)

**Q.** And the growth inhibition [3, 17]?
**A.** 93% (active)

**Q.** What about the growth inhibition ([3]; at 50.0 µM) of the same compound?
**A.** 28.9%

**Q.** What does the source list for C/C=C/[P+](c1ccccc1)(c1ccccc1)c1ccccc1?
**A.** growth inhibition ([4]; at 1.2 µM): 49%; growth inhibition ([4]; at 3.7 µM): 62%; growth inhibition ([4]; at 11.0 µM): 70% (active); growth inhibition ([4]; at 33.0 µM): 83% (active); growth inhibition ([4]; at 100.0 µM): 92% (active); growth inhibition ([5]; at 1.2 µM): 31%; growth inhibition ([5]; at 3.7 µM): 42%; growth inhibition ([5]; at 11.0 µM): 54%; growth inhibition ([5]; at 33.0 µM): 61%; growth inhibition ([5]; at 100.0 µM): 86% (active); growth inhibition ([6]; at 1.2 µM): 13%; growth inhibition ([6]; at 3.7 µM): 2%; growth inhibition ([6]; at 11.0 µM): -4%; growth inhibition ([6]; at 33.0 µM): 0%; growth inhibition ([6]; at 100.0 µM): 16%; growth inhibition ([7]; at 1.2 µM): 50%; growth inhibition ([7]; at 3.7 µM): 67%; growth inhibition [7, 16]: 48%; growth inhibition ([7]; at 11.0 µM): 72% (active); growth inhibition ([7]; at 33.0 µM): 86% (active); growth inhibition [7, 17]: 78% (active); growth inhibition ([7]; at 50.0 µM): 81.2% (active); growth inhibition ([7]; at 100.0 µM): 95% (active); growth inhibition ([8]; at 1.2 µM): 21%; growth inhibition ([8]; at 3.7 µM): 44%; growth inhibition [8, 16]: 33%; growth inhibition ([8]; at 11.0 µM): 54%; growth inhibition ([8]; at 33.0 µM): 64%; growth inhibition [8, 17]: 63%; growth inhibition ([8]; at 50.0 µM): 83.3% (active); growth inhibition ([8]; at 100.0 µM): 91% (active); growth inhibition ([9]; at 1.2 µM): 30%; growth inhibition ([9]; at 3.7 µM): 27%; growth inhibition ([9]; at 11.0 µM): 28%; growth inhibition ([9]; at 33.0 µM): 63%; growth inhibition ([9]; at 100.0 µM): 97% (active); growth inhibition [10, 16]: 20%; growth inhibition [10, 17]: 73% (active); growth inhibition ([10]; at 50.0 µM): 78.3% (active); growth inhibition ([11]; at 1.2 µM): 16%; growth inhibition ([11]; at 3.7 µM): 13%; growth inhibition ([11]; at 11.0 µM): 29%; growth inhibition ([11]; at 33.0 µM): 30%; growth inhibition ([11]; at 100.0 µM): 78% (active); growth inhibition [12, 16]: 9%; growth inhibition [12, 17]: 16%; growth inhibition ([12]; at 50.0 µM): 52.6%; growth inhibition ([13]; at 1.2 µM): 15%; growth inhibition ([13]; at 3.7 µM): 29%; growth inhibition [13, 16]: 25%; growth inhibition ([13]; at 11.0 µM): 49%; growth inhibition ([13]; at 33.0 µM): 67%; growth inhibition [13, 17]: 86% (active); growth inhibition ([13]; at 50.0 µM): 78.6% (active); growth inhibition ([13]; at 100.0 µM): 90% (active); growth inhibition ([14]; at 1.2 µM): -1%; growth inhibition ([14]; at 3.7 µM): 12%; growth inhibition ([14]; at 11.0 µM): 18%; growth inhibition ([14]; at 33.0 µM): 47%; growth inhibition ([14]; at 100.0 µM): 87% (active); growth inhibition ([1]; at 1.2 µM): 30%; growth inhibition ([1]; at 3.7 µM): 43%; growth inhibition ([1]; at 11.0 µM): 63%; growth inhibition ([1]; at 33.0 µM): 68%; growth inhibition ([1]; at 100.0 µM): 92% (active); growth inhibition ([2]; at 1.2 µM): 19%; growth inhibition ([2]; at 3.7 µM): 31%; growth inhibition ([2]; at 11.0 µM): 55%; growth inhibition ([2]; at 33.0 µM): 61%; growth inhibition ([2]; at 100.0 µM): 89% (active); growth inhibition [3, 16]: 33%; growth inhibition [3, 17]: 63%; growth inhibition ([3]; at 50.0 µM): 87.8% (active); growth inhibition ([15]; at 1.2 µM): 58%; growth inhibition ([15]; at 3.7 µM): 67%; growth inhibition ([15]; at 11.0 µM): 68%; growth inhibition ([15]; at 33.0 µM): 90% (active); growth inhibition ([15]; at 100.0 µM): 94% (active)

Reference: PubChem BioAssay (NCI)
